Data on 40 molecules can be found in PubChem BioAssay.

SMILES strings stand for the structures. Active and inactive are the calls of the source. No rule for the calls is given here.

The term inhibition denotes the relative decrease from the control value, in per cent.

Chain of Pantothenate synthetase (Mycobacterium tuberculosis (strain ATCC 25618 / H37Rv)) (P9WIL5 whole entry, looked up): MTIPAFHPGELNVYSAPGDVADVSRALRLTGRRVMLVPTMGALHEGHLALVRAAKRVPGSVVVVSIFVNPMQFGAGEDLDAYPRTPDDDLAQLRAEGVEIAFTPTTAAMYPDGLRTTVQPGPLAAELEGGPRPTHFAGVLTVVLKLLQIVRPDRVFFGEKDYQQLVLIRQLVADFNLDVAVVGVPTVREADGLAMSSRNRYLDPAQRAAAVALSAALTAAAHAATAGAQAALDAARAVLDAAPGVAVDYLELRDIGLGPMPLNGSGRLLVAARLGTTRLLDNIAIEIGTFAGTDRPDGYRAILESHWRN

This assay has as its target Pantothenate synthetase (Mycobacterium tuberculosis (strain ATCC 25618 / H37Rv)) (UniProt P9WIL5). Nature of the assay: Recombinant Mtb pantothenate synthetase (PanC) inhibitors, coupled enzyme, confirmatory (AID 375).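 Also: 0% = full reaction with vehicle and 100% = no enzyme background.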 The settings on record: coupled enzyme assay; at 10 µM, hits give high values.
As to `OCCNc1ncnc2c1c(-c1ccccc1)c(-c1ccccc1)n2Cc1ccco1`, the inhibition is 1% (inactive).

With `COc1ccc(-n2cc(-c3ccccc3)c3c(N4CCN(CCO)CC4)ncnc32)cc1`, the inhibition is 0% (inactive).

`Cc1ccccc1CNS(=O)(=O)c1ccc2c(c1)OCCO2`: the inhibition is 0% (inactive).

Regarding `CCOC(=O)C1CCCN(c2c(NCc3ccco3)c(=O)c2=O)C1` (stereo not given), the inhibition is 0% (inactive).

For the molecule `COc1ccc(Cl)cc1S(=O)(=O)N1CCN(c2ccc(F)cc2)CC1`, the inhibition is 0% (inactive).

`Cc1cc(N2CCN(C3CCCC3)CC2)n2c(nc3ccccc32)c1C#N`: the inhibition is 0% (inactive).

Regarding `CCOC(=O)c1[nH]c(C)c(C(=O)Nc2ccc(C)cc2C)c1C`, the inhibition is 1% (inactive).

On to `COC(=O)CCN(C(=O)c1ccc2c(c1)OCO2)c1ccccn1`, for which the inhibition was 0% (inactive).

As to `O=C(N1CCCCCC1)N1CCN(S(=O)(=O)N2CCCCC2)CC1`, the inhibition was 0% (inactive).

As for `COCCNC(=O)CCCCCN1C(=O)CCC1=O`, the inhibition is 7% (inactive).

Turning to `Cc1ccc(C2N(c3ccc(Cl)c(Cl)c3)C(=O)C3CCCN32)o1` (stereo not given), the inhibition was 6% (inactive).

As to `COc1ccc(CC(=O)NCc2nnc(SCC(=O)Nc3nccs3)n2-c2ccccc2)cc1`, the inhibition was 0% (inactive).

For `CC(C(=O)Oc1ccc2c(c1)OCO2)N1C(=O)c2ccccc2C1=O` (stereo not given), the inhibition was 5% (inactive).

With `CCCC(=O)Nc1nc2ccc(S(N)(=O)=O)cc2s1`, the inhibition is 0% (inactive).

Turning to `Cn1c(=O)c2c(nc(SCC(=O)N3CCCc4ccccc43)n2C)n(C)c1=O`, the inhibition is 1% (inactive).

Regarding `C=CCSc1nnc(NC(=O)c2ccc(S(=O)(=O)NCC3CCCO3)cc2)s1` (stereo not given), the inhibition was 1% (inactive).

In the case of `CCOc1ccccc1NC(=O)CSc1c(C)n[nH]c1C`, the inhibition is 5% (inactive).

For the molecule `CCOc1ccccc1NC(=O)CN(C)S(=O)(=O)c1cccc2nsnc12`, the inhibition was 11% (inactive).

`CCn1c(C(=O)N2CCCC(C(=O)O)C2)cc2sccc21` (stereo not given): the inhibition was 11% (inactive).

For the molecule `O=c1[nH]c2ccc(Br)cc2c(-c2ccccc2)c1N1CCOCC1`, the inhibition is 1% (inactive).

For `CCN1CCN(c2c(Cl)cccc2NC(=O)c2ccc3c(c2)OCCO3)CC1`, the inhibition was 0% (inactive).

Take `CN(C)c1ccc(C(=O)Nc2nnc(-c3ccc(Cl)cc3)o2)cc1`: the inhibition is 0% (inactive).

Turning to `CN1C(=O)C(O)(CC(=O)c2ccccc2O)c2cc(Br)ccc21` (stereo not given), the inhibition was 0% (inactive).

In the case of `CCc1cc2c(=O)n(C(C)C(=O)OC3CCCCC3)cnc2s1` (stereo not given), the inhibition was 0% (inactive).

Turning to `CCN1CCN(Cc2ccc(NC(=O)Nc3ccccc3)cc2)CC1`, the inhibition was 1% (inactive).

On to `Cc1ccc(NCC(O)C(O)C(O)CO)cc1C` (stereo not given), for which the inhibition is 0% (inactive).

As to `Cc1ccc2c(C)nc(Nc3nc(CSc4nnnn4-c4ccccc4)cc(=O)[nH]3)nc2c1`, the inhibition was 11% (inactive).

As for `CSCCC(NC(=O)c1occc1C)C(=O)O` (stereo not given), the inhibition was 0% (inactive).

Take `CCNC(=O)CC1C(=O)N(c2ccccc2)C(=O)N1CCC(C)C` (stereo not given): the inhibition is 0% (inactive).

Take `CCc1c(C(=O)NCCc2ccc(OC)c(OC)c2)[nH]c(C)c1C(C)=O`: the inhibition was 12% (inactive).

With `NC(=O)OCC(COC(N)=O)c1ccccc1`, the inhibition is 1% (inactive).

For the molecule `O=C(OCC(=O)N1CCC(Cc2ccccc2)CC1)c1ccc[nH]c1=O`, the inhibition is 0% (inactive).

Regarding `Cc1ccc(SCc2[nH]nc3c2C(c2ccc(C)o2)C(C#N)=C(N)O3)cc1` (stereo not given), the inhibition was 3% (inactive).

As to `O=C1c2ccccc2S(=O)(=O)N1CC(O)Cn1c2ccccc2c2ccccc21` (stereo not given), the inhibition is 0% (inactive).

As for `O=C(CN1CCN(C2CCCCC2)CC1)Nc1ccccc1-c1ccccc1`, the inhibition is 6% (inactive).

`Cn1cc(-c2nc3ccccc3[nH]2)c2ccccc21`: the inhibition was 4% (inactive).

With `Cc1c(NC(=O)CN2c3cccc4cccc(c34)S2(=O)=O)c(=O)n(-c2ccccc2)n1C`, the inhibition is 0% (inactive).

For `Cc1cccc(OCC(=O)Nc2ccc(N3CCCC3)cc2)c1C`, the inhibition is 0% (inactive).

Take `COC(=O)CN(c1ccc2c(c1)OCO2)S(C)(=O)=O`: the inhibition was 4% (inactive).

As to `O=C(c1cccc(Cl)c1)N1CCN(Cc2ccncc2)CC1`, the inhibition was 0% (inactive).
